These results are taken from PubChem BioAssay (EPA / NIEHS).

Active and inactive are the calls of the source. Rule for the calls: active = hit-call score of the fitted dose curve at least 0.9, where 1 is the maximum; inactive = score below 0.9.

Tested on in one experiment: not listed separately
Nature of the experiment: CCTE_Padilla_ZF_Score.Tail: CCTE's 144 Hour Post-fertilization zebrafish Assay Score for Tail Malformation, Padilla Lab (AID 2284414). Summed up: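 Wild-type zebrafish embryos, one per well in 200 uL 10% Hanks', dosed at 6-8 hpf, sealed, and kept at 26 C on a 14:10 h light cycle. Chemical was rinsed out at 5 dpf. Blinded brightfield scoring of tail defects followed at 6 dpf.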
For the molecule `OCC(O)CC(F)(F)C(F)(F)C(F)(F)C(F)(F)F` (centres undefined), the call was inactive.

In the case of `CCOC(=O)CC(=O)C(F)(F)C(F)(F)F`, the outcome was inactive.

For `O=C(Cl)C(F)(F)C(F)(F)C(F)(F)C(F)(F)C(F)(F)C(F)(F)F`, the call was inactive.

Tested on in another experiment: not listed separately
Briefly: CCTE_Padilla_ZF_Score.Blood_pooling: CCTE's 144 Hour Post-fertilization zebrafish Assay Score for Blood Pooling, Padilla Lab (AID 2284415). Summed up: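 Wild-type outbred zebrafish embryos, one per well in 10% Hanks', exposed from 6–8 hpf in sealed plates at 26C on 14:10 h light:dark, rinsed at 5 dpf. Blinded stereomicroscope scoring of blood pooling at 6 dpf; gain-of-signal versus DMSO.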
On to `OCCCC(F)(F)C(F)(F)C(F)(F)C(F)(F)C(F)(F)C(F)(F)C(F)(F)C(F)(F)F`, for which the call was inactive.

For the molecule `FC(F)(F)C(F)(F)C(F)(F)CC1CO1` (centres undefined), the result was inactive.

Consider `NC(=O)C(F)(F)C(F)(F)C(F)(F)C(F)(F)C(N)=O`, for which the result was inactive.

Tested on in the next experiment: not listed separately
Briefly: CCTE_Padilla_ZF_Score.Any: CCTE's 144 Hour Post-fertilization zebrafish Assay Score for Any Mortality or Malformation, Padilla Lab (AID 2284416). Summed up: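 Wild-type zebrafish embryos with chorions, one per well in 10% Hanks' from 6–8 hpf, dosed in sealed plates at 26 C, 14:10 h light:dark; rinsed at 5 dpf; blinded scoring at 6 dpf for death or malformation, versus DMSO.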
As for `O=C(O)C(F)(F)C(F)(F)C(F)(F)C(F)(F)C(F)(F)C(F)(F)C(F)F`, the result was inactive.

As for `O=C(O)C(F)(F)C(F)(F)C(F)(F)C(=O)O`, the result was inactive.

Turning to `NC(=O)C(F)(F)C(F)(F)C(F)(F)F`, the molecule was called inactive.

The next experiment relates to TTR (gene 7276). Nature of the experiment: CCTE_GLTED_hTTR_0.125uM: CCTE's human Transthyretin (hTTR) Inhibition Assay, with 0.125uM TTR, Great Lakes Toxicology and Ecology Division (GLTED) Lab (AID 2284431).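 Note: hits lower the fluorescence signal relative to DMSO baseline.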 Summed up:
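Probe-displacement format: chemicals competing for the T4 site release ANSA from 0.125uM TTR during a 2 h incubation, measured by fluorescence at 380 excitation and 475 emission.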
For the molecule `CCN=c1cc2oc3cc(NCC)c(C)cc3c(-c3ccccc3C(=O)OCC)c-2cc1C`, the AC50 was 32200 nM (active).

With `CCCCCCCC/C=C\CCCCCCCC(=O)N(C)CC(=O)O`, the AC50 is 3750 nM (active).

Regarding `CCN=C1C=CC(=C(c2ccc(N(CC)CC)cc2)c2ccc(N(CC)CC)cc2)c2ccccc21`, the AC50 was 1850 nM (active).

As to `CCC(Cc1c(I)cc(I)c(N)c1I)C(=O)O` (centres undefined), the concentration at half-maximal activity (AC50) was 2100 nM (active).

In the case of `O=C(c1ccccc1)c1ccc(O)cc1O`, the AC50 is 46.4 nM (active).
